# Compounds with a hit are over-represented: about 19% of the library has one in this group of screens.
# DT40 TDP1 CPT: growth inhibition of DT40 Tdp1-/-;hTDP1 cells with camptothecin (screen for TDP1 inhibitors); chicken DT40 Tdp1-/-;hTDP1 cells + 20 nM CPT, ATP luminescence, 48 h; Potency, µM (series often up to 46.2 µM), most hits filed as inhibitors; actives 12% (n = 420,000); AID 686979; further: nearly all actives have a fitted effect of over 55% in size
#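 Chicken DT40 Tdp1-/- cells complemented with human TDP1, 400 cells/well, exposed to compounds plus 20 nM camptothecin for at least 48 h at 37 C; viability read as ATP content by CellTiter-Glo luminescence.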
# SW480 rereplic: induces DNA re-replication in SW480 colon adenocarcinoma cells; SW480 DNA re-replication, Hoechst DNA content imaging, 48 h; Potency, µM (top dose mostly 46.1 µM), most hits filed as activators; actives 1.8% (n = 340,000); AID 624297; further: nearly all actives have a fitted effect of over 55% in size
#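 Per well, 250 cells were exposed to pinned compound for 48 hr. Nuclear DNA was visualised with Hoechst (40 min, 37 C) and total object intensity recorded by fluorescence scanning.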
# TDP1 cell noCPT: qHTS for Inhibitors of human tyrosyl-DNA phosphodiesterase 1 (TDP1): qHTS in cells in absence of CPT; AID 686978, 2013; actives 15% (n = 420,000); Potency, µM (titrated, usually from 46.2 µM), hits mostly inhibitors; DT40 Tdp1-/- hTDP1 cells, no CPT, ATP luminescence, 48 h; further: nearly all actives have a fitted effect of over 55% in size
#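 Chicken DT40 Tdp1-/- cells stably complemented with human TDP1 were seeded at 400 cells/well with DMSO in place of 20 nM camptothecin. After compound pinning, cells grew at least 48 hr at 37 °C; viability read by CellTiter-Glo luminescence.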
# MCF10A rerep: DNA re-replication induction in MCF 10a cells. actives 2.9% (n = 350,000). MCF 10A DNA re-replication, Hoechst nuclear intensity, 48 h. Potency, µM (titrated, usually from 46.1 µM), actives largely listed as activators; further: nearly all actives have a fitted effect of over 50% in size
# IL-1B inflam inh: inhibitors of inflammasome signaling (IL-1 beta secretion); activity change, % at 57.5 µM; actives 4.7% (n = 360,000); THP-1 LPS/ATP IL-1B secretion, AlphaLISA, 16 h; hits give low values; in the data active means activity change below about -50%; inconclusive means mostly about -30% to -49%
#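 THP-1 cells pretreated 1 hr with compounds (up to 57.5 uM final), then stimulated with LPS (250 ng/mL final) plus ATP (1.25 mM final); secreted IL-1B measured by AlphaLISA after 16 hr, decreased signal indicating inhibition.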
# Chronic BCR inh: blocks chronic active B-cell receptor signaling | ABC-DLBCL IkBa-CBG/CBR reporter, luminescence ratio, 4 h | Potency, µM (doses to about 46.1 µM), most hits filed as inhibitors | actives 0.05% (n = 340,000); active means well fitted inhibition curve with a large enough effect in the signal ratio, with a control signal flat, not every such curve was filed as active; inconclusive means small, poorly fitted or top-dose-only effect, or effect the other way, or a change in a side signal; the % refers to the signal ratio
#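 TMD8 human ABC-DLBCL cells with doxycycline-inducible IκBα–green luciferase fusion and unfused red luciferase, in 0.5% FBS medium; compounds up to 46 uM, 4 h at 37C. Green/red luminescence ratio, filter-overlap corrected, fitted to concentration-response curves.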
# Numbers stand for hits; – = inactive; ? = inconclusive; · = not tested or not shown; [ ] = another dose, or the depositor's remark. Unless noted, the call rests on the fitted dose curve; in most records, active means well fitted curve in the direction sought with a large enough effect; inconclusive means small, poorly fitted or top-dose-only effect, or another doubt; inactive means no such curve, though single readings can be large; an effect the other way counts as inactive or inconclusive.
SMILES,DT40 TDP1 CPT,SW480 rereplic,TDP1 cell noCPT,MCF10A rerep,IL-1B inflam inh,Chronic BCR inh
O=C(CSc1nc2ccccc2c(=O)n1-c1ccc(OC(F)F)cc1)NC1CC1,?,–,?,–,–,?
COc1ccc(/C(C)=N/OCC(=O)N=Nc2c(O)[nH]c3ccc(Br)cc23)cc1,?,–,18µM,–,–,–
COC(=O)c1sccc1NC(=O)c1cc(-c2ccc(C)cc2C)nc2ccccc12,?,–,?,11.6µM,–,–
COc1ccc(Cc2c(-c3ccc(C#N)cc3)nc3c4ccccc4ccn23)c(C)c1,?,·,?,·,–,·
CCOCCn1c(CN2CCN(c3ccc(F)cc3)CC2)nc2c1c(=O)n(C)c(=O)n2C,13µM,–,18.4µM,–,–,–
Cc1c(CC(=O)NCCC(C)C)c(=O)oc2cc3c(cc12)CCC(C)(C)O3,–,?,21µM,?,–,?
C#CCN1C(=O)C2(OCCO2)c2ccccc21,–,–,–,–,–,–
CCN(Cc1ccccc1)Cc1c(O)ccc2oc(C)c(C(=O)Nc3ccccc3C)c12,13µM,·,13µM,·,·,·
Cc1oc2c(c1C(=O)N1CCC(C)CC1)C(=O)c1ccccc1C2=O,7.3µM,12µM,12µM,–,–,–
Cc1ccc(S(=O)(=O)N2CCC(C(=O)N3CCCC(C(F)(F)F)C3)CC2)cc1C (stereo not drawn),?,–,–,–,–,–
CCC1(C2CCN(Cc3ccc(C)s3)CC2)NC(=O)N(CC2COc3ccccc3O2)C1=O (stereo not drawn),?,·,20.6µM,·,·,·
CCCS(=O)(=O)NCc1c(C)ncc2c1CCN(C(=O)c1ccc(Cl)cc1)C2,–[9.04 µM],·,–,·,·,·
CN1CCN(c2nc(-c3cccs3)nc3ccccc23)CC1,?,?,?,?,-59,?
Cc1ccc(/C=C2/Sc3ccc(C(=O)NCCN4CCOCC4)cc3NC2=O)cc1,–,–,?,21µM,–,–
O=C(NNC(=S)NC(=O)C12CC3CC(CC(C3)C1)C2)c1ccncc1,?,?,?,–,–,–
CC(C)C(C)NC(=O)CN1C(=O)NC2(CCc3ccccc32)C1=O (stereo not drawn),–,–,–,–,–,–
COc1cc2c(cc1OC)CN(c1ccc(C(F)(F)F)cn1)CC2,?,?,16.4µM,16.4µM,-90.0,–
COc1ccc(OC2C(=O)N(Cc3ccc(F)cc3)C2c2cc(OC)c(OC)c(OC)c2)cc1 (stereo not drawn),?,–,23µM,–,–,–
O=[N+]([O-])c1ccccc1S(=O)(=O)NCc1ccccn1,–,·,–,·,·,·
CC1=CC(C)(C)N(C(=O)CNC2CCCC2)c2cc(C)ccc21,?,–,26µM,–,–,?
COc1ccccc1CN(C)C(=O)CN1CCN(C(=O)c2cccs2)CC1,?,–,?,–,–,–
CC(=O)Nc1ccc(NC(=O)C2(c3cccs3)CCOCC2)cc1,–,·,–,·,·,–
C[C@@H]1CN([C@@H](C)CO)C(=O)CCCn2nncc2CO[C@H]1CN(C)S(=O)(=O)c1ccccc1F,–,·,–,·,–,·
Cc1nc2c(c3c1[nH]c1ccccc13)C(O)CC(C)(C)C2 (stereo not drawn),18µM,?,?,18µM,–,–
O=C(Nc1ccccc1)OCC1COC(c2ccccc2)(c2ccccc2)O1 (stereo not drawn),–,–,–,?,-69,·
SMILES,DT40 TDP1 CPT,SW480 rereplic,TDP1 cell noCPT,MCF10A rerep,IL-1B inflam inh,Chronic BCR inh
CCN(CC)C(=O)[C@H]1C[C@H](CC(=O)NCc2cccc(C(F)(F)F)c2)C(=O)N2CCc3c([nH]c4cc(-c5ccco5)ccc34)[C@]12C,?,–[9.22 µM],?,?,-58.0,?
Cc1cc(Cl)ccc1OC(C)C(=O)Nc1cnn(CCCC(=O)O)c1 (stereo not drawn),–,–,–,–,–,–
CCC(CC)C(=O)N(C)c1c(C)nc2c(OCc3ccc(C#N)cc3)cccn12,?,·,18µM,·,-71,·
O=c1[nH]c2ccccc2nc1-c1nnnn1C1CCCC1,–,·,–,·,–,·
Cc1ccc(NC(=O)CSc2nc(NS(=O)(=O)c3ccccc3)cc(=O)[nH]2)cc1,–,–,–,–,–,–
COc1cc2nc(N3CCCN(C)CC3)nc(Nc3ccncc3)c2cc1OC,3.2µM,·,7.9µM,·,·,·
Cc1cc(SCC(=O)N/N=C/c2ccc(O)cc2O)nc2ccccc12,?,12µM,4.1µM,–,–,?
[N-]=[N+]=Nc1nc2c(N)ncnc2n1C1OC(CO)C(O)C1O (stereo not drawn),0.411µM,·,0.581µM,·,·,·
Cc1cc(C(C)(C)C)cc(C)c1COC(=O)CN1C(=O)NC2(CCCC2)C1=O,–,–,?,–,–,–
Cc1c(NC(=O)Nc2ccc(Br)cc2F)sc2nc3n(c(=O)c12)CCC(C)CC3 (stereo not drawn),3.7µM,·,?,·,·,·
CCOc1ccccc1C(=O)NCc1ccc2c(c1)OCO2,–,–,–,–,–,–
Cc1nc([N+](=O)[O-])cn1CC(=O)c1ccc(Br)cc1,–,–,–,–,–,–
Cc1cc(C)nc(NS(=O)(=O)c2ccc(NC(=O)c3ccc(O)cc3O)cc2)n1,–,–,–,–,–,–
C=C1C(=O)O[C@@H]2[C@H]1[C@@H](OC(=O)/C(C)=C/C)C/C(C)=C\C(=O)/C=C(\C)[C@@H]2O,1.5µM,?,2.1µM,–,-102,?
CCOC(=O)Nc1ccc2c(c1)N(C(=O)CN)c1ccccc1CC2,?,–,?,?,-63,–
O=C(NC1CCCCC1)c1ccc(CSc2nc3cccnc3n2Cc2ccccc2F)cc1,?,·,21µM,·,·,·
COCCCNC(=O)Cn1c(=O)n(-c2ccc(C)cc2)c(=O)c2c1c1cc(C)ccc1n2C,–,·,?,·,·,·
CCN(Cc1ccccc1)C(=O)c1ccc(NC(=O)c2ccc(OC)cc2)cc1,?,–,?,?,–,–
O=C1N=C(C=c2ccc(=Cc3[nH]c(=O)[nH]c3O)cc2)C(=O)N1,·,·,·,·,·,–
COc1cccc(C(=O)Nc2ccc(-c3nc4ccccc4s3)cc2Cl)c1,?,·,?,·,·,–
O=C1c2ccccc2C(=O)c2c(NCCCN(CCO)CCO)cccc21,?,–,21µM,?,-103,?
CC1=C(C(=O)N(C(C)C)C(C)C)CC(CC(=O)NCCc2ccccn2)C(=O)N1Cc1ccc(F)cc1 (stereo not drawn),–,·,–,·,–,·
N#CCCn1c(=O)c(-c2ccc(F)cc2)nc2cnc(N3CCNCC3)nc21,?,·,20.6µM,·,·,·

# Bioassay records deposited in PubChem BioAssay by National Center for Advancing Translational Sciences (NCATS).
